Results from the supplement of paper PMC7530171.
± gives the standard deviation.

The compounds below were run on THP-1 macrophages infected with Mycobacterium tuberculosis H37Rv (assay: intracellular M.tb growth inhibition relative to DMSO (0) and 4 uM bedaquiline (100); higher = stronger inhibition of intracellular bacterial growth). Conditions: 10 µM; 4 days.
Procedure: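 OICR kinase inhibitor library screened in duplicate at 10 uM against THP-1 macrophages (PMA-differentiated) infected with M. tuberculosis H37Rv-pTEC27 (tdTomato RFP), 4 days at 37 C. Rows with complete host cell loss (placeholder inhibition 0, cell loss 100) were removed.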
With `COc1ccc2c(c1)/C(=C/c1cnc[nH]1)C(=O)N2` the “intracellular M.tb growth inhibition” value was -99.5 ± 38%.
In the case of `NC(=S)N/N=C/c1coc2ccccc2c1=O.[Cl][Cu][Cl]`, the “intracellular M.tb growth inhibition” value is reported as 4.45 ± 6.8%.
With `O=C1NC(=O)c2c1c1c3ccccc3[nH]c1c1[nH]c3ccccc3c21` [Arcyriaflavin A] the “intracellular M.tb growth inhibition” value was -61.8 ± 87%.
In the case of `COC[C@H]1OC(=O)c2coc3c2[C@@]1(C)C1=C(C3=O)[C@@H]2CCC(=O)[C@@]2(C)C[C@H]1OC(C)=O` [Wortmannin], the “intracellular M.tb growth inhibition” value is reported as -159 ± 64%.
For `CC(=O)c1c(O)c(C)c(O)c(Cc2c(O)c3c(c(C(=O)/C=C/c4ccccc4)c2O)OC(C)(C)C=C3)c1O` [Rottlerin], the “intracellular M.tb growth inhibition” value was -0.827 ± 1.2%.
In the case of `N#C/C(=C\c1ccc(O)c(O)c1)C(N)=S`, the “intracellular M.tb growth inhibition” value is reported as -46 ± 15%.
In the case of `Cn1cc(C2=C(c3cn(C4CCN(Cc5ccccn5)CC4)c4ccccc34)C(=O)NC2=O)c2ccccc21` [Enzastaurin], the “intracellular M.tb growth inhibition” value is reported as -5.94 ± 8.4%.
With `Cc1ccccc1-n1c(Cn2cnc3c(N)ncnc32)nc2cccc(C)c2c1=O` the “intracellular M.tb growth inhibition” value was -13.6 ± 20%.
`C/C(O)=C(\C#N)C(=O)Nc1cc(Br)ccc1Br` was tested, and the “intracellular M.tb growth inhibition” value was -33.5 ± 11%.
